Consider 40 compounds from PubChem BioAssay (EPA / NIEHS).

Results filed as inconclusive are left out. Activity calls are given as the source filed them. Rule for the calls: active = hit-call score of the fitted dose curve at least 0.9, where 1 is the maximum; inconclusive = response in the unintended direction; inactive = score below 0.9.

Chain of Nuclear receptor subfamily 1 group I member 2 (Homo sapiens) (O75469 whole entry, looked up): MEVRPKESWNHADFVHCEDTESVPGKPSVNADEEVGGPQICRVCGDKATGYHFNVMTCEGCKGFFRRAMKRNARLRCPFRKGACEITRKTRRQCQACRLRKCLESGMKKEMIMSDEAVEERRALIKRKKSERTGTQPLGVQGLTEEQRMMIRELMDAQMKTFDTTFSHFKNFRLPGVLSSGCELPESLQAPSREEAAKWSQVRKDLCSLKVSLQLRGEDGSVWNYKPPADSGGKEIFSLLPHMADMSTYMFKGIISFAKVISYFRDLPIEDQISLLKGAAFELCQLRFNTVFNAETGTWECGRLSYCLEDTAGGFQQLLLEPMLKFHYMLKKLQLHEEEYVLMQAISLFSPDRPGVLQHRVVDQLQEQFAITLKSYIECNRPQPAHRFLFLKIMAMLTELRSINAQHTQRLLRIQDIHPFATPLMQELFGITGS

The assay has as its target Nuclear receptor subfamily 1 group I member 2 (Homo sapiens) (UniProt O75469). Briefly: ATG_PXR_TRANS: Attagene TRANS-FACTORIAL HepG2 Assay for human Pregnane X Receptor (PXR) (AID 2283008). On the procedure:
ATG_TRANS is a cell-based, multiplexed-readout assay that uses HepG2, a human liver cell line, with measurements taken at 24 hours after chemical dosing in a 24-well plate.ATG_PXR_TRANS is one of 30 assay component(s) measured or calculated from the ATG_TRANS assay. It is designed to make measurements of mRNA induction, a form of inducible reporter, as detected with fluorescence intensity signals by Reverse transcription polymerase chain reaction (RT-PCR) and Capillary electrophoresis technology.Data from the assay component ATG_PXR_TRANS was analyzed into 1 assay endpoint. This assay endpoint, ATG_PXR_TRANS, was analyzed in the positive analysis fitting direction relative to DMSO as the negative control and baseline of activity. Using a type of inducible reporter, measures of mRNA for gain-of-signal activity can be used to understand the reporter gene at the transcription factor-level as they relate to the gene NR1I2. Furthermore, this assay endpoint can be referred to as a primary readout, because this assay has produced multiple assay endpoints where this one serves a reporter gene function. To generalize the intended target to other relatable targets, this assay endpoint is annotated to the nuclear receptor intended target family, where the subfamily is non-steroidal.
Human liver HepG2 cells are transiently transfected with multiple reporter transcription units (MRTUs) in 6-well plates using FuGene 6 reagent (Roche; 3 ml FuGene/1 mg DNA). The MRTU constructs are regulated by a cis-regulating element (promoter). […] A major difference between the CIS and TRANS system is that in CIS activities of endogenous TFs are measured, whereas the TRANS assay evaluates changes in activities of exogenous, chimeric NR-Gal4 proteins. […] At the end of 24 hour incubation, total RNA was isolated using TriZol reagent (Invitrogen). The isolated RNA is then reverse-transcribed using oligo(dT) primer and Mo-MLV reverse transcriptase (Invitrogen) with DNAse I (Ambion) treatment for 30 min. The one-tenth of the produced cDNA was amplified by PCR using Taq DNA polymerase (Invitrogen) and two reporter sequence-specific primers. The PCR products were fluorescently labeled by primer extension with 6-arboxyfluorescein (6-FAM) 5'-labeled reporter sequence-specific primer (2 min at 95 C, 20 s at 68 C and 10 min at 72 C) and these products were digested with 5U of HpaI (New England Biolabs) for 2h at 37 C. The fragments were purified using Qiaquick PCR columns (Qiagen), analyzed on an ABI 3130xL genetic analyzer (Applied Biosystems) with peak positions identified by using a set of X-rhodamine (ROX)-labeled MapMarker1000 molecular weight standards (BioVentures). The raw capillary electrophoresis data was processed using Attagraph software (Attagene).
In the case of `NCC(F)(F)C(F)(F)C(F)(F)C(F)(F)C(F)(F)C(F)(F)F`, the result was inactive. For the compound `CCOC(=O)CC(=O)C(F)(F)C(F)(F)F`, the compound was classed as inactive. Still for that read-out and setting: for `COC(F)(C(F)F)C(F)(F)F` (stereo not given) the value was “inactive”. The same measure, in the same setting: for `O=S(=O)(O)CCC(F)(F)C(F)(F)C(F)(F)C(F)(F)F` the value was “inactive”; for `C=CC(=O)OCC(F)(F)C(F)(F)C(F)(F)COC(=O)C=C`, “inactive”. On the same count and under the same terms, for `Cc1ccc2c(c1)OCC(=O)CO2` the value was “inactive”; for `CCN=C1C=CC(=C(c2ccc(N(CC)CC)cc2)c2ccc(N(CC)CC)cc2)c2ccccc21`, “inactive”. With `C[C@]12CC[C@H]3C(=CCc4cc(O)ccc43)[C@@H]1CCC2=O`, the AC50 (commonly the concentration giving half of the maximal activity seen) was 26.6 µM (active). Take `Cc1cccc(C)n1`: the compound was called inactive. Still for that read-out and setting: for `CC(C)CCCC(C)CCO` (stereo not given) the value was “inactive”. Consider `CC1=CC2C3C=CC(C3)C2C1C` (stereo not given), for which the AC50 is 0.387 µM (active). On to `C=CC(=O)OCCC(F)(F)C(F)(F)C(F)(F)C(F)(F)F`, for which the outcome was inactive. As for `O=C(O)CCC(F)(F)C(F)(F)C(F)(F)C(F)(F)C(F)(F)C(F)(F)C(F)(F)F`, the call was inactive. Still for that read-out and setting: for `C=C(C)CCCC` the value was “inactive”; for `OCCCCl`, “inactive”; for `CCCCCCCCCCCC(=O)Cl`, “inactive”.

On to `Cc1ccc(O)c(-n2nc3ccccc3n2)c1`, for which the AC50 is 14.6 µM (active). Turning to `CC1CCCCC1`, the outcome was inactive. Consider `N#Cc1ccccc1O`, for which the result was inactive. Same read-out and setting: for `c1ccc(C[P+](c2ccccc2)(c2ccccc2)c2ccccc2)cc1` the value was “inactive”; for `CC(C)OC(=O)COc1ccc(Cl)cc1Cl`, “inactive”.

`CCN(CC)c1ccc(N=Nc2ccccc2)cc1`: the AC50 is 4.22 µM (active). Take `CCN=c1cc2oc3cc(NCC)c(C)cc3c(-c3ccccc3C(=O)OCC)c-2cc1C`: the compound was called inactive. Take `O=C(O)C(F)(F)C(F)(F)C(F)(F)OC(F)(C(F)(F)F)C(F)(F)F`: the compound was called inactive.

As for `O=C(O)C(F)(F)C(F)(F)C(F)(F)C(F)(F)C(F)(F)C(F)(F)C(F)F`, the outcome was inactive. Consider `NS(=O)(=O)C(F)(F)C(F)(F)C(F)(F)C(F)(F)C(F)(F)C(F)(F)F`, for which the compound was classed as inactive.

Take `O=C(c1ccccc1)c1ccc(Cl)cc1`: the AC50 is 37.1 µM (active). Regarding `Oc1ccc2c(c1)CCC2`, the compound was called inactive. `CO[Si](C)(CCC(F)(F)C(F)(F)C(F)(F)C(F)(F)C(F)(F)C(F)(F)F)OC`: the outcome was inactive.

`O=S(=O)(Cl)C(F)(F)C(F)(F)C(F)(F)C(F)(F)C(F)(F)C(F)(F)C(F)(F)C(F)(F)F`: the outcome was inactive. The same measure, in the same setting: for `CSc1ccc(O)cc1C` the value was “inactive”; for `CC(C)OC=O`, “inactive”; for `OCC(O)CC(F)(F)C(F)(F)C(F)(F)C(F)(F)C(F)(F)C(F)(F)C(F)(F)C(F)(F)F` (stereo not given), “inactive”. On the same count and under the same terms, for `O=C(Cl)C(F)(F)C(F)(F)C(F)(F)C(F)(F)C(F)(F)C(F)(F)F` the value was “inactive”. On to `OCC(F)(F)C(F)(F)C(F)(F)C(F)(F)C(F)(F)C(F)(F)CO`, for which the result was inactive. Regarding `O=C1c2c(O)ccc(Nc3ccc(CCO)cc3)c2C(=O)c2c([N+](=O)[O-])ccc(O)c21`, the AC50 was 6.55 µM (active). With `CC(O)C#CC(C)O` (stereo not given), the call was inactive. As to `CCCCC(CC)COC(=O)c1ccc(N(C)C)cc1` (stereo not given), the AC50 is 27.2 µM (active). As to `C#CC(O)CCC` (stereo not given), the outcome was inactive. Still for that read-out and setting: for `CCCCCCCC/C=C\CCCCCCCC(=O)OCC(O)CO` (stereo not given) the value was “inactive”.
